Measurements from the OligoGym collection.
Note: reference of the scale not given here.

The sequences below were run against ARHGAP5 (assay: pooled miR-30 sensor sort-seq; sequence = guide strand). Details: shRNA.
TAGATTGATATTATGATCTTGA was tested, and the sensor-assay potency score (higher = more potent) was 1.05.
Sequence TTTAGCCACAAGCATGTCCTTG has a sensor-assay potency score (higher = more potent) of -0.792.
For TAAGGTTGCATGCAGCAGCAGC, the sensor-assay potency score (higher = more potent) was -0.593.
TTGCTTTTTGTCCAAATCCAGC was tested, and the sensor-assay potency score (higher = more potent) was -1.64.
With TTTGAATATTGTCTTGGTCAGT the sensor-assay potency score (higher = more potent) was -0.551.
TTTCTTTCAAACAACATCCCAA gave a sensor-assay potency score (higher = more potent) of 0.179.
For TTTCTTAACAATTTCTTTCAAG, the sensor-assay potency score (higher = more potent) was -0.634.
Work on TTTAGTTATCTACACCGACTGC yielded a sensor-assay potency score (higher = more potent) of -0.686.
Sequence TTCTACAACAAATTTCATGTTT has a sensor-assay potency score (higher = more potent) of -0.238.
For TACAAGACCATCATAGATCTTT, the sensor-assay potency score (higher = more potent) was 0.493.
Sequence TTCTATAGTATGACTTGGCTTT has a sensor-assay potency score (higher = more potent) of 0.162.
In the case of TTTATGTTGCTGACTAACCCTG, the sensor-assay potency score (higher = more potent) is reported as -0.695.
TAGTAGTAGACAGAAACTCTCG gave a sensor-assay potency score (higher = more potent) of 0.344.
With TTTTTGTCCAAATCCAGCCTGT the sensor-assay potency score (higher = more potent) was -0.169.
In the case of ATGATCTTGATCAAACTGCTTT, the sensor-assay potency score (higher = more potent) is reported as -0.663.
TAATTGTGGTTGTATCAGCTGA gave a sensor-assay potency score (higher = more potent) of -0.356.
TTTTATTTCATTATGGACCATA gave a sensor-assay potency score (higher = more potent) of -0.301.
For TTATGTTGCTGACTAACCCTGT, the sensor-assay potency score (higher = more potent) was 0.477.
Work on TCAAATAACAAAATCAGCCAGA yielded a sensor-assay potency score (higher = more potent) of -0.237.
In the case of TTCTACACTATACTAAATGTGT, the sensor-assay potency score (higher = more potent) is reported as -0.488.
For TTGCACAACATTATCAACTCAC, the sensor-assay potency score (higher = more potent) was 0.731.
For TAAACCTCTCCAGTCATGCTTA, the sensor-assay potency score (higher = more potent) was -0.431.
With TAGTAGACAGAAACTCTCGATT the sensor-assay potency score (higher = more potent) was -0.0895.
In the case of TGAAGTATACTACTGAACCCTG, the sensor-assay potency score (higher = more potent) is reported as -0.25.

The sequences below were run against ARHGEF15 in the same assay as above. Details: shRNA.
TTGTGGAGAGGAGCCATTGTGG was tested, and the sensor-assay potency score (higher = more potent) was -1.62.
Sequence ACATAATCCACATACACCGAGA has a sensor-assay potency score (higher = more potent) of -1.37.
TTGCGCTCAGCAGTGGAGCGGT showed a sensor-assay potency score (higher = more potent) of -0.34.
TAGGATGTGAGGACAACGGCAG gave a sensor-assay potency score (higher = more potent) of 0.25.
In the case of TATTCTGAGGAGCTTCATCAGG, the sensor-assay potency score (higher = more potent) is reported as -0.865.
Sequence TTGCACAGCCGGAAGCTCCTGC has a sensor-assay potency score (higher = more potent) of -0.0952.
With TAACTCAGTCAGCTCTCCCTGG the sensor-assay potency score (higher = more potent) was -0.77.
TTGCTGGAGGAGTATTCTGAGG showed a sensor-assay potency score (higher = more potent) of -1.94.
With TTGGAGTAGTCGGTGGGTGGGG the sensor-assay potency score (higher = more potent) was -0.515.
For TGATCTTGCTGACAGCACCCAG, the sensor-assay potency score (higher = more potent) was -1.42.
With TTGCTAGAAACCGCTCGCTGAC the sensor-assay potency score (higher = more potent) was -1.26.
With TTTCGGGGTAGTTCTTGTGGAG the sensor-assay potency score (higher = more potent) was -0.734.

Each sequence was assayed against ARIH1 in the same assay as above. Details: shRNA.
In the case of TTGGACTTTAACAACATGGTGG, the sensor-assay potency score (higher = more potent) is reported as 0.0155.
Work on TAGCGGTTACAGTTGTACCAGG yielded a sensor-assay potency score (higher = more potent) of -0.854.
In the case of TTACAGTAGAACAGGTACCTCT, the sensor-assay potency score (higher = more potent) is reported as -0.0917.
